Measurements taken from ChEMBL document CHEMBL4513216, “Probing the Open Global Health Chemical Diversity Library for Multistage-Active Starting Points for Next-Generation Antimalarials” (ACS Infect Dis, 2020).
Screen size: about 65,000 compounds; about 2,100 (3.2%) showed an effect of 50% or more. The median lay at about -52%. The list comes from a sample in which strong results are over-represented; it also holds similar structures and randomly drawn compounds.

test system: Plasmodium falciparum; experiment: Screen against P. falciparum Asexual Blood Stage (ABS), at 5uM; type: functional, Dd2; conditions: tested at 5 uM

Row | Compound | INHIBITION
1 | O=C(COC[C@]12COC[C@H]1CN(C1CCC1)C2)N1CCCC1 | -115%
2 | CC(C)N1CCC(N2CCC(C(=O)N(C)C)CC2)CC1 | -45.6%
3 | Cc1nc(C)c(CNC(=O)N2CCN(c3ccc(Cl)cn3)CC2)s1 | -49.6%
4 | CN(C)CCOCC1CN(CCN(C)C)Cc2ccnn2C1 (stereo not drawn) | -8.37%
5 | O=C(N1CCCC1)N1CCC[C@]2(C[C@@H](OCc3ccncc3)CO2)C1 | -71.6%
6 | CC(=O)Nc1ccc(-c2cn(CCn3c(C)cc(C)nc3=O)nn2)cc1 | -49.9%
7 | O=C(c1ccc(-n2cccn2)c(F)c1)N1CCCN2CCCC2C1 (stereo not drawn) | -23.2%
8 | CCC[C@@H]1CN(C(=O)c2ccccc2C(C)=O)C[C@H]1N(C)C | -112%
9 | CC1CCCCN1CCNC(=O)c1ccn(-c2cccc(F)c2)n1 (stereo not drawn) | 64.3%
10 | CSCc1noc(CNS(=O)(=O)c2cccc(C(=O)NC3CC3)c2)n1 | -45.3%
11 | Cc1cnn(CC2CCCN2Cc2nnc(C3CC3)n2C)c1 (stereo not drawn) | -100%
12 | Cn1cc(NC(=O)N2CCC(OCc3ccccc3)CC2)ccc1=O | 43.6%
13 | COC(=O)c1ccc(S(=O)(=O)NC2CNC(=O)C2)cc1 (stereo not drawn) | -28.8%
14 | CNS(=O)(=O)c1cccc(C(C)NCc2ccc(C)c(C)c2)c1 (stereo not drawn) | 63.4%
15 | CS(=O)(=O)NC[C@]12COC[C@H]1CN(CC1CCC1)C2 | -40%
16 | COc1ccc2c(c1)C(=O)NC1(CC2)CCN(Cc2ccc(F)cc2)C1 (stereo not drawn) | 66.7%
17 | COc1cccc(C2CCCN2CCCNS(C)(=O)=O)c1 (stereo not drawn) | -0.589%
18 | Cc1ccc(O)c(CN(CCCn2ccnc2)Cc2ccc(C)s2)c1 | 43%
19 | COCCN1CCCC2(CCN(c3ccsc3)C2=O)C1 (stereo not drawn) | 16%
20 | COc1ccc(CNCCc2cc(F)cc3c2OCOC3)cc1OC | 21.3%
21 | CCOCC(O)c1nc2c([nH]1)CC(C)(C)CNC2=O (stereo not drawn) | -96.9%

Row | Compound | INHIBITION
22 | CN(C(=O)C1CCN(Cc2cnc3ccccn23)CC1)c1ccccc1 | 10%
23 | CC(O)(CNC(=O)c1c(F)cccc1Cl)c1ccco1 (stereo not drawn) | -45.8%
24 | COCCN(CC1CC1)c1nc(CCN)nc2ccccc12 | 12.1%
25 | O=C1CC[C@H]2CN(Cc3cccnc3)CC[C@H]2N1CCc1c[nH]cn1 | -154%
26 | COCC(=O)N1C[C@H]2CNC[C@@]2(C(=O)NCc2cc(C)n[nH]2)C1 | 4.75%
27 | CCn1c(C)cc(C(=O)N2CCC(NC(=O)c3ccc(C)o3)CC2)c1C | -31.2%
28 | Cc1nc(CN(C)CC2CCCN(CCc3ccc(Cl)cc3)C2)n(C)n1 (stereo not drawn) | 54.3%
29 | Cc1ncoc1C(=O)N1CCOC(Cc2ccccc2)C1 (stereo not drawn) | -121%
30 | CN(C)C(CNCc1nc(-c2ccsc2)no1)c1cccs1 (stereo not drawn) | 12.3%
31 | CN(C)C1CC2(CCN(C(=O)NC3CC3)CC2)c2ccccc21 (stereo not drawn) | -42.2%
32 | CC(C)(CNC(=O)CCOc1cccc(F)c1)C(N)=O | -172%
33 | NC(=O)c1cc(C2CCCN(CCOc3ccc(F)cc3)C2)n[nH]1 (stereo not drawn) | 52.4%
34 | Cc1ccc(-c2nccn2-c2ccc(OC3CCN(C)CC3)cc2)o1 | 55.1%
35 | O=C(NC1CCN(CC2CC2)C1)N1CCC(OC2CCCCC2)CC1 (stereo not drawn) | 55%
36 | CCN1C[C@H]2[C@@H](C1)N(S(=O)(=O)c1ccccc1F)CC[C@H]2OC | 48.5%
37 | O=C(NCC1CCN(Cc2cc3ccccc3[nH]2)C1)C1CCCCC1 (stereo not drawn) | 8.98%
38 | O=C(CC1CC1)N[C@@H]1CN(C(=O)c2ccsc2)C[C@@H]2CCCO[C@@H]21 | -17.8%
39 | CC(=O)N1CCCC1c1cccc(Cc2ccccc2F)n1 (stereo not drawn) | -89.4%
40 | c1cc(CN2C[C@H](OCC3CCOCC3)[C@H]3COC[C@H]32)co1 | -93%
41 | CCC(=O)N1CCCCC1c1nc(O)c2c(n1)CN(C(C)=O)CC2 (stereo not drawn) | -29.8%
42 | COc1ccc(C)cc1NC(=O)Nc1cnc(N2CCCC2)nc1 | -26.2%

Row | Compound | INHIBITION
43 | Cc1cnn(CC2CCN(CC(O)CN3CCC(C)CC3)CC2)c1 (stereo not drawn) | 63.8%
44 | CNC(=O)CN1CCCC(Cc2ccccc2OC)C1 (stereo not drawn) | 61.9%
45 | O=C(CC1CN(Cc2ccccc2)CCO1)NCCN1CCOCC1 (stereo not drawn) | -108%
46 | CCc1nc(CN2CCN(C(=O)C3(C#N)CCCC3)CC2)cs1 | -79.7%
47 | CCOCc1ccc(CNC2=NCCCN2)cc1 | 55.7%
48 | CCOc1cc(C(=O)N2CCCC2)cc2occc12 | -69.7%
49 | CC(C1CCN(Cc2ccc(OC(F)F)cc2)CC1)N1CCOCC1 (stereo not drawn) | -26.3%
50 | Cc1cc(N2CCN(C(=O)c3cc(Cl)c[nH]3)CC2)nc(C)n1 | -19.7%
51 | CN(C)C[C@@H]1CCC[C@@H]2CN(c3ncccn3)C[C@@H]21 | 44.8%
52 | CS(=O)(=O)NCCCN1CCCCC1c1cc2ccccc2[nH]1 (stereo not drawn) | 58.9%
53 | Cc1cc(NC(=O)NCc2cccnc2OC2CCCC2)n(C)n1 | -37%
54 | COc1ccc(CN(C)C(=O)CN2CC(n3cccn3)C2)cc1F | 26.7%
55 | COc1cccc(CC2CCCN2Cc2nccn2C)c1 (stereo not drawn) | 52%
56 | CCOc1nc2cnccc2n(CC(=O)NCc2ccc(C)cc2)c1=O | -10.3%
57 | Cc1ccccc1C(=O)Nc1ccc(OC2CCN(C)CC2)cc1 | -41.5%
58 | CS(=O)(=O)N1CCC2(CCN(C(=O)c3cccnc3)CC2)C1 | -35.5%
59 | Cc1cc(Cl)ccc1C(=O)N1C[C@H](C2CC2)[C@@H](N)C1 | 61%
60 | COCCN(C(=O)c1ccccn1)c1nc2c(s1)CCc1c-2cnn1C | 6.99%
61 | Cc1ccc(C(=O)Nc2ccccc2F)n1C | -184%
62 | COc1cccc(Cn2ncnc2CCC(C)N2CCN(C)CC2)c1 (stereo not drawn) | -99.9%
63 | CSCCCN1CCN(c2ccc(Cl)cn2)CC1 | 30.7%
